From PubChem BioAssay (NCI)
This is part of a sample that, as a whole, favours compounds with a hit. Of some 79,000 tested, about 15% had one in any assay. Cut-off read from the data, not from the text of the source: active = growth inhibition above about 70%; inactive = the rest.

Columns and labels:
[1] = NCI Yeast Anticancer Drug Screen. Data for the rad50 strain (AID 155);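 note: 0% = growth of vehicle-only cultures of the same strain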; settings: S. cerevisiae rad50 strain growth inhibition; at 50.0 µM; hits give high values
Outline: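 Yeast carrying a defined DNA repair defect were exposed to test compounds, and growth was compared with vehicle-treated controls to give percent inhibition.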

[2] = NCI Yeast Anticancer Drug Screen. Data for the mec2-1 strain (AID 157); settings: S. cerevisiae mec2-1 strain, at 50.0 µM, hits give high values
Outline: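 Vehicle-treated cultures served as reference for growth inhibition of compound-exposed mec2-1 yeast.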

[3] = NCI Yeast Anticancer Drug Screen. Data for the sgs1 mgt1 strain (AID 161);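 note: 0% = growth of cultures given vehicle only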; settings: S. cerevisiae sgs1 mgt1 strain, at 50.0 µM, hits give high values
Outline: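 Read-out: growth inhibition vs vehicle controls. Cells: mutant yeast strain deficient in DNA damage repair.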

[4] = NCI Yeast Anticancer Drug Screen. Data for the cln2 rad14 strain (AID 165);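 note: 0% = growth equal to vehicle treated cultures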; settings: S. cerevisiae cln2 rad14 strain, at 50.0 µM, hits give high values
Outline: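 Each compound was tested on cln2 rad14 yeast. Inhibition of growth was calculated against vehicle-exposed controls.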

[5] = NCI Yeast Anticancer Drug Screen. Data for the bub3 strain (AID 167); settings: S. cerevisiae bub3 mutant strain, at 50.0 µM, hits give high values
Outline: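 Compounds were applied to a genetically altered yeast strain carrying a cell-cycle control defect. Growth inhibition was scored against vehicle-treated controls.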

[6] = NCI Yeast Anticancer Drug Screen. Data for the mlh1 rad18 strain (AID 175); settings: S. cerevisiae mlh1 rad18 strain growth inhibition; at 50.0 µM; hits give high values
Outline: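 Vehicle-treated cultures served as the reference for growth inhibition in a yeast strain carrying DNA damage repair alterations exposed to each compound.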

Measured: growth inhibition

O=C(O)CCC(CCC(=O)O)(C(=O)O)C(=O)O
inactive: [1] 5.8% | [2] -7.85% | [3] -6.1% | [4] -41% | [5] -0.85% | [6] 2.9%

CCOC(=O)CSc1ccnc(=O)[nH]1
inactive: [1] -9.25% | [2] -8.9% | [3] -5.35% | [4] 0.1% | [5] -16% | [6] -31.8%

Nc1ccc(-c2c[nH]c(=O)c([N+](=O)[O-])c2)cc1
inactive: [1] 3.5% | [2] -6.05% | [3] -1.35% | [4] -28.5% | [5] 3.5% | [6] -6.4%

CCn1c2ccc([N+](=O)[O-])cc2c2c([N+](=O)[O-])c(NC=O)ccc21
inactive: [1] 12.2% | [2] 15.2% | [3] -4.55% | [4] 17.6% | [5] 13.8% | [6] 28.2%

O=P(O)(c1ccccc1Br)c1ccccc1Br
inactive: [1] 43.5% | [2] 10.6% | [3] 28% | [4] 26.2% | [5] 4.65% | [6] 20.2%

CCCCCCCCCCC1OC(C)C(C)O1 (stereo unspecified)
inactive: [1] 0.4% | [2] -13.1% | [3] -7.3% | [4] -25.1% | [5] -5.5% | [6] 13.2%

Cn1nnc2c(C(N)=S)ncn2c1=O
inactive: [1] 30.1% | [2] 11% | [3] 10.7% | [4] 19.6% | [5] 17.9% | [6] 22%

CC(=O)c1c(N)n(C)c(=O)n(C)c1=O
inactive: [1] 36% | [2] 2.9% | [3] 3.55% | [4] -47.1% | [5] -14.6% | [6] 17.4%

O=C1OC(c2cccc3ccc(Br)cc23)c2ccccc21 (stereo unspecified)
inactive: [1] 21.1% | [2] 0.5% | [3] 6.2% | [4] 19.5% | [5] 16.1% | [6] 3.45%

COC(=O)C1C(C)(C(=O)OC)N=NC1(c1ccccc1)c1ccccc1 (stereo unspecified)
inactive: [1] 7.85% | [2] -1.05% | [3] -7.55% | [4] 16% | [5] 19.8% | [6] -3.4%

CN(N)C(=O)Nc1ccc([N+](=O)[O-])cc1
inactive: [1] 16.4% | [2] 5.65% | [3] -2.7% | [4] 7.45% | [5] 12% | [6] -1.75%

C[C@@]12C[C@@H](c3ccccc3O1)N1CCCSC1=N2
inactive: [1] 20.2% | [2] -16% | [3] 4.6% | [4] 32.8% | [5] -9.8% | [6] 12.4%

COc1ccc(C=C(c2ccc(OCc3ccccc3)cc2)c2ccc(OCc3ccccc3)cc2)cc1
inactive: [1] 13.2% | [2] -7.7% | [3] 6.55% | [4] 7.5% | [5] -28.1% | [6] -28.1%

CCOC(=O)COc1ccc2c(C)cc(=O)oc2c1[N+](=O)[O-]
inactive: [1] 11.4% | [2] -6.85% | [3] 2.1% | [4] 6.95% | [5] 6.6% | [6] 35.5%

OC1CC2C3CCC(C3)C2C1O (stereo unspecified)
inactive: [1] -11.8% | [2] -6.35% | [3] -10.4% | [4] -7.45% | [5] 9.55% | [6] -2.95%

CC(=O)O[C@H]1CC[C@@]2(C)C(=CC(=O)[C@H]3[C@@H]4CC[C@H]([C@H](C)CCCC(C)C)[C@@]4(C)CC[C@@H]32)C1
inactive: [1] 10.8% | [2] 19.1% | [3] 39% | [4] 36% | [5] 5.9% | [6] 46%

C#CCOC(=O)c1ccc(C(=O)OCC#C)cc1
inactive: [1] 11.9% | [2] -17.3% | [3] -9.3% | [4] 8.35% | [5] 3.15% | [6] -20.7%

CC12CCC(=O)[C@@]1(C)CCCC2=O (stereo partly specified)
inactive: [1] -13% | [2] 5% | [3] -23.1% | [4] 6.8% | [5] -6.9% | [6] 5.05%

COc1cc(C[C@H]2C(=O)OCC2Cc2ccc(OC)c(OC)c2)ccc1O (stereo partly specified)
inactive: [1] -39.1% | [2] -60.6% | [3] -26.9% | [4] -5.2% | [5] 2.05% | [6] -22.3%

O=C1c2cccc3cccc(c23)C(=O)N1C(Cc1ccccc1)c1ccccc1 (stereo unspecified)
inactive: [1] -15.5% | [2] -49.4% | [3] -15.1% | [4] -4.2% | [5] -37.8% | [6] -31.1%

CCCCCCCCCCCCCCCCN(C)C(=S)c1ccc(OC)cc1
inactive: [1] 25.4% | [2] -3.4% | [3] -1.8% | [4] -3.15% | [5] -1% | [6] -8.4%

C=CCc1cccc(C)c1O
inactive: [1] 18.9% | [2] -16.1% | [3] 20.4% | [4] 13.6% | [5] -2.6% | [6] 20.3%

O=C1CC(C(=O)O)Cc2c(Br)ccc(O)c21 (stereo unspecified)
inactive: [1] 20.8% | [2] 13.8% | [3] -22.5% | [4] -3.6% | [5] -34% | [6] -44.4%

CC(C)OC/N=C(/N)NC#N
inactive: [1] -17.1% | [2] 13.1% | [3] -29.4% | [4] 12.6% | [5] -10.1% | [6] -6.5%

CC(=O)C1(C)SC(N(c2ccccc2)c2ccccc2)=NC1=O (stereo unspecified)
inactive: [1] -1.2% | [2] -4.4% | [3] -4.05% | [4] 2.4% | [5] 9.05% | [6] -0.6%

CCOC(=O)CNC(=O)C(Cc1cnc[nH]1)NC(=O)CNC(=O)OCc1ccccc1 (stereo unspecified)
inactive: [1] 1.15% | [2] -2.15% | [3] 9.75% | [4] -23.9% | [5] 1.1% | [6] 9.2%

CN(CC#N)[C@H]1CCC[C@]1(O)C#C[Si](C)(C)c1ccccc1
inactive: [1] 9.15% | [2] -19.8% | [3] 19.1% | [4] 30.9% | [5] 9.05% | [6] 1.55%

CCOc1cc2c(cc1O)CC[C@@H]1[C@@H]2CC[C@]2(C)C(N)CC[C@@H]12 (stereo partly specified)
inactive: [1] -0.95% | [2] 5.85% | [3] -18.2% | [4] -33.1% | [5] -20.1% | [6] -8.8%

NS(=O)(=O)c1cc2c(cc1Cl)NC(C(=O)NNC(=O)c1ccncc1)=NS2(=O)=O
inactive: [1] -1.6% | [2] -16.5% | [3] -4.8% | [4] 1.3% | [5] -11.9% | [6] -20.4%

CCOC(=O)c1cnc(=S)n(CCC(C)C)c1N
inactive: [1] -11.2% | [2] 8.25% | [3] 12.7% | [4] -40.5% | [5] 2.9% | [6] 4.95%

O=C(CCCCC(=O)N1CCOCC1)N1CCOCC1
inactive: [1] -9.3% | [2] -21.9% | [3] -2.45% | [4] -19.6% | [5] 2.1% | [6] -9.4%

CN(C)c1nnnn1Cc1ccccc1
inactive: [1] -1.35% | [2] -3.8% | [3] -7.25% | [4] -26.3% | [5] 5.65% | [6] 1.8%

CC(=O)N1C(=O)C(=O)c2cc(Cl)ccc21
inactive: [1] -1.85% | [2] -6.9% | [3] 3.95% | [4] -2.1% | [5] -0.2% | [6] -1.6%

O=C(/C=C(\C(=O)c1ccccc1)c1ccccc1)c1ccc(Cl)cc1
inactive: [1] -12% | [2] 8.5% | [3] -4.45% | [4] 1.05% | [5] -13.1% | [6] -24.6%

COC(=O)C1=CO[C@@H](C)[C@@H]2CN3CCc4c([nH]c5ccc(OC)cc45)[C@@H]3C[C@H]12
inactive: [1] 8.9% | [2] -19.9% | [3] -24.9% | [4] -18.6% | [5] -2.9% | [6] -16.4%

O=C(NC(CS)C(=O)O)c1cnc2ccccc2n1 (stereo unspecified)
inactive: [1] -4.8% | [2] -12.9% | [3] 21.2% | [4] -9.9% | [5] 18.6% | [6] 0.3%

CC1=CC(=O)OC(=O)/C1=C/c1ccc(N(C)C)cc1
inactive: [1] -11.2% | [2] 33.8% | [3] -7.65% | [4] 19.7% | [5] 23% | [6] -9.4%

COc1ccccc1NC(=O)CC(=O)N1N=C(C)C(N=Nc2ccc(S(N)(=O)=O)cc2)C1=O (stereo unspecified)
inactive: [1] 13.3% | [2] -1.65% | [3] -8.2% | [4] 12.8% | [5] 11% | [6] 11.3%

COc1ccc(-c2ccc(Cc3ccc(-c4ccc(OC)cc4)o3)o2)cc1
inactive: [1] 4.35% | [2] -0.35% | [3] 6.7% | [4] -72.7% | [5] -6.4% | [6] 1%

N#Cc1ccccc1NC(=O)Nc1ccc(Cl)cc1Cl
inactive: [1] 16.4% | [2] -7.35% | [3] 27% | [4] -0.25% | [5] 4.35% | [6] 10.6%

CC(C)=Cc1cc(CCC/C(C)=C/Cc2c(O)cc(C)c(C(=O)O)c2O)co1
inactive: [1] -9% | [2] -25.9% | [3] -1.75% | [4] -6.55% | [5] -18.9% | [6] -15.2%
